The record followed here is ChEMBL document CHEMBL1961873, “Compounds: GSK PKIS; Assays: Nanosyn kinase panel” (2012).

Assay [1] concerns the target Sphingosine kinase 1 (Homo sapiens) (UniProt Q9NYA1). Conditions: at 1 µM.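 Note: mean SPHK1 inhibition value reported from the GSK PKIS kinase panel screen.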
For assay [2], the target named is T1, Sphingosine kinase 2 (Homo sapiens) (UniProt Q9NRA0).
T1 sequence (whole entry): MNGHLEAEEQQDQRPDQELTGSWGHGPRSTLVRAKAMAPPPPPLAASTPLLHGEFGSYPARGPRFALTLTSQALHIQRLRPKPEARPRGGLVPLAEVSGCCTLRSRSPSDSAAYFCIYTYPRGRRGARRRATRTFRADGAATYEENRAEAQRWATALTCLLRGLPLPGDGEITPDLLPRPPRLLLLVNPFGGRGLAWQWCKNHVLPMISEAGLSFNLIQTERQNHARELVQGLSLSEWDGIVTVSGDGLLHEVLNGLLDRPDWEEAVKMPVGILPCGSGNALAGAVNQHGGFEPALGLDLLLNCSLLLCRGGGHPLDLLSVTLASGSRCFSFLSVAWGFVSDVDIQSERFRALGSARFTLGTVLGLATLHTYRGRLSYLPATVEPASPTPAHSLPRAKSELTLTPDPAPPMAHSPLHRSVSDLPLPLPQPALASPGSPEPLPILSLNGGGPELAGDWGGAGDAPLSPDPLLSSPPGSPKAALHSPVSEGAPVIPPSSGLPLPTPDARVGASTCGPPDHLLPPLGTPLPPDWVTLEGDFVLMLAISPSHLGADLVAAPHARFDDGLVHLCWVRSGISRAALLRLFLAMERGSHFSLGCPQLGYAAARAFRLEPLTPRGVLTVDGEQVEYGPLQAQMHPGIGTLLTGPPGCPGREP
Conditions: at 0.1 µM.

The target in assay [3] is T1, Sphingosine kinase 2 (Homo sapiens). Particulars: at 1 µM.
For assay [4], the target named is Casein kinase II subunit alpha (Homo sapiens) (UniProt P68400). Particulars: at 0.1 µM.
Sequence of Casein kinase II subunit alpha (Homo sapiens) (P68400 whole entry, looked up): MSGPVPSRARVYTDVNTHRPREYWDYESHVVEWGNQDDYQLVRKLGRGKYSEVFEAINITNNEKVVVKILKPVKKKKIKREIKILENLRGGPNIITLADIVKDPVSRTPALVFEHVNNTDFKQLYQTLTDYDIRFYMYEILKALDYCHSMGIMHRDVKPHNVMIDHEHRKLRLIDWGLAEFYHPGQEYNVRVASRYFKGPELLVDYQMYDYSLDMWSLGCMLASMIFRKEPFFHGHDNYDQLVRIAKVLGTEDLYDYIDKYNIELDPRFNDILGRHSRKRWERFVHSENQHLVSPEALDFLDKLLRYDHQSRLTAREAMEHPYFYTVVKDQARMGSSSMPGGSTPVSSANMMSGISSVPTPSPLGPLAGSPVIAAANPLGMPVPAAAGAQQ
Assay [5] shares this target. Conditions: at 1 µM.
Assay [6] deals with T2, Inhibitor of nuclear factor kappa-B kinase subunit alpha (Homo sapiens) (UniProt O15111).
T2 sequence (whole entry): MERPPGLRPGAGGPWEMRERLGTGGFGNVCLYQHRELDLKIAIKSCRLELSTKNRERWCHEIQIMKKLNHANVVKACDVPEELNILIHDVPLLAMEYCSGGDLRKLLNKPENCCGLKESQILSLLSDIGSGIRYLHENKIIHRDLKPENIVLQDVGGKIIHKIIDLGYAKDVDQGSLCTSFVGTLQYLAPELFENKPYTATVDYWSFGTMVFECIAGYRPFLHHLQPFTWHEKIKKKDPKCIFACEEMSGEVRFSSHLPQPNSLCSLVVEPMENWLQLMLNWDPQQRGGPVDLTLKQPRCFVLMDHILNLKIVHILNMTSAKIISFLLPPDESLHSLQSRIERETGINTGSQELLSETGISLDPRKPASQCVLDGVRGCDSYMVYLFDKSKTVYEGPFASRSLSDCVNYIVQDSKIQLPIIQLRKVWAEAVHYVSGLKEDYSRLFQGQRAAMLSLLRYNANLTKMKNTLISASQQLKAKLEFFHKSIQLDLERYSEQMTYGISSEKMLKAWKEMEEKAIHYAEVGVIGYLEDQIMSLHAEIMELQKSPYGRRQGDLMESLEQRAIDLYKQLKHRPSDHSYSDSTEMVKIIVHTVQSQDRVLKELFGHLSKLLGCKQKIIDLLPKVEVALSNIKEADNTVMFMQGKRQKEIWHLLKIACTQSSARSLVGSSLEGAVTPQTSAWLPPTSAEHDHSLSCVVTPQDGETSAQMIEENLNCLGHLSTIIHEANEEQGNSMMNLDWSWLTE
Conditions: at 0.1 µM.

For assay [7], the target named is T2, Inhibitor of nuclear factor kappa-B kinase subunit alpha (Homo sapiens). Conditions: at 1 µM.
Assay [8] has as its target T3, Inhibitor of nuclear factor kappa-B kinase subunit beta (Homo sapiens) (UniProt O14920).
T3 sequence (whole entry): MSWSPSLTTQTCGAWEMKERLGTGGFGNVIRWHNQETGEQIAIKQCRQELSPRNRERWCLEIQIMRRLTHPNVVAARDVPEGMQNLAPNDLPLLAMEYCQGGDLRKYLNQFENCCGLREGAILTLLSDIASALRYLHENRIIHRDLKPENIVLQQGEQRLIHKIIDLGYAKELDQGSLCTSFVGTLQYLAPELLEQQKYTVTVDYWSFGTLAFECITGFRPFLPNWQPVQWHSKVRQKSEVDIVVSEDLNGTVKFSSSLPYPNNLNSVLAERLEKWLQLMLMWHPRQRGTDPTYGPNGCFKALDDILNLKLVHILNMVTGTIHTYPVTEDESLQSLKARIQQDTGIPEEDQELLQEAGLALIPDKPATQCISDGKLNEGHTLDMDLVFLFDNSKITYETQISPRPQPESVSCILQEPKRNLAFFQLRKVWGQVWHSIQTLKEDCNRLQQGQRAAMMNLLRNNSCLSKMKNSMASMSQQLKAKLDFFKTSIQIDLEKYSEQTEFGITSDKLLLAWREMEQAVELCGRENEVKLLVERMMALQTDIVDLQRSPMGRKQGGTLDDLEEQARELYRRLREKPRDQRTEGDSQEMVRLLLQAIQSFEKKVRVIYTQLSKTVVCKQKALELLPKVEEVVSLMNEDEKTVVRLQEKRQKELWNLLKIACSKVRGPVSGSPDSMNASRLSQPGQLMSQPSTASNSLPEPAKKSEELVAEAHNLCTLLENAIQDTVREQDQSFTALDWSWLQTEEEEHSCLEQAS
Conditions: at 0.1 µM.

The target of assay [9] is T3, Inhibitor of nuclear factor kappa-B kinase subunit beta (Homo sapiens). Conditions: at 1 µM.
In assay [10] the target is T4, Inhibitor of nuclear factor kappa-B kinase subunit epsilon (Homo sapiens) (UniProt Q14164).
T4 sequence (whole entry): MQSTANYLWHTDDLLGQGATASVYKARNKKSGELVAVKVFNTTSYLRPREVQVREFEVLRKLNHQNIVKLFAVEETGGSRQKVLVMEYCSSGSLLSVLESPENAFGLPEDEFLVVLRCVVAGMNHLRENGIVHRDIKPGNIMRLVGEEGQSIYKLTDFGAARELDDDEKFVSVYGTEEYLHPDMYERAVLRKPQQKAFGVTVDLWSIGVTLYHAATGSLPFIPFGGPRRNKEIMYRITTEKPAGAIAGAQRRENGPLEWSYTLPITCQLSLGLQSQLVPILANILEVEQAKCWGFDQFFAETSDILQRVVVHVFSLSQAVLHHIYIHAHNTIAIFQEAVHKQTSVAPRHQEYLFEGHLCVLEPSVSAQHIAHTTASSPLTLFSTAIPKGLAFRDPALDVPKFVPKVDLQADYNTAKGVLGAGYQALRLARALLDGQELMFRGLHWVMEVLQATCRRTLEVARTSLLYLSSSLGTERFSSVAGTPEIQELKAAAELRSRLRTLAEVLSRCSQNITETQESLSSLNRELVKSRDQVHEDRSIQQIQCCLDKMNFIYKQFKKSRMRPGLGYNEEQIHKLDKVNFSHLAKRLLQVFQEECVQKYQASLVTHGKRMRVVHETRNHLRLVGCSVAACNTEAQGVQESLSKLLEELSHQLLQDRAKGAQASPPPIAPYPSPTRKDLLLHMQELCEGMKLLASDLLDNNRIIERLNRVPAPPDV
Particulars: at 0.1 µM.

The target of assay [11] is T4, Inhibitor of nuclear factor kappa-B kinase subunit epsilon (Homo sapiens). Conditions: at 1 µM.
Assay [12] deals with T5, Serine/threonine-protein kinase Nek1 (Homo sapiens) (UniProt Q96PY6).
T5 sequence (whole entry): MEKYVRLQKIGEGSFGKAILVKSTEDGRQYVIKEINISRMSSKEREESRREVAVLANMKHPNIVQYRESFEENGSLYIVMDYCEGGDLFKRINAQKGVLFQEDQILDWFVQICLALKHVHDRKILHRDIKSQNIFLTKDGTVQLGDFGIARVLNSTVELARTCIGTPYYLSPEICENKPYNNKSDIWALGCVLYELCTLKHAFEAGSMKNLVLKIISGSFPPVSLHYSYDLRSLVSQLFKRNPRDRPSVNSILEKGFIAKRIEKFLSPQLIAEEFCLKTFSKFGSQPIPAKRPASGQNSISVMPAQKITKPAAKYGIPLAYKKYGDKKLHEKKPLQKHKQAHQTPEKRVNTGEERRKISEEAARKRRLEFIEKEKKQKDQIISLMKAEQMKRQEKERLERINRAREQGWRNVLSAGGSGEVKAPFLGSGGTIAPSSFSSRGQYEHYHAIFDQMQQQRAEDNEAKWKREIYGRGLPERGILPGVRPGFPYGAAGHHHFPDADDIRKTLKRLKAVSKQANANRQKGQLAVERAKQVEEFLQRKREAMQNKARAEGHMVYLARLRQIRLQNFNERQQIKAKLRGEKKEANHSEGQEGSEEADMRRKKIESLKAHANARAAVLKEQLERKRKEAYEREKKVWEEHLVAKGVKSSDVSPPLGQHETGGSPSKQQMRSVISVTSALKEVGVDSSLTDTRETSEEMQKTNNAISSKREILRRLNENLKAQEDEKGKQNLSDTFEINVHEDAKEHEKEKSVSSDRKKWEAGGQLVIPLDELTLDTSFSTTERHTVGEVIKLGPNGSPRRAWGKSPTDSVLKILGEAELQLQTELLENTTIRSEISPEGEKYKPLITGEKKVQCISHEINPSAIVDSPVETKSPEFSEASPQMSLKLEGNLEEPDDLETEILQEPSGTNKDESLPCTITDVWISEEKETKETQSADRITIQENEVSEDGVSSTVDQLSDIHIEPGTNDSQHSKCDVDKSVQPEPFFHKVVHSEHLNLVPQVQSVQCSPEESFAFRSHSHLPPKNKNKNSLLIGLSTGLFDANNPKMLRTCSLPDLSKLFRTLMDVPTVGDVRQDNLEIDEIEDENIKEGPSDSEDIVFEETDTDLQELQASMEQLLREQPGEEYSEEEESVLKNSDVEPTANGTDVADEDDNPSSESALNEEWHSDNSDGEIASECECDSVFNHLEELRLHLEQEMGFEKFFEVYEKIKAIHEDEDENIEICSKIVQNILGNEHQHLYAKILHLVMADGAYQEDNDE
Particulars: at 0.1 µM.

Assay [13] deals with T5, Serine/threonine-protein kinase Nek1 (Homo sapiens). Particulars: at 1 µM.
In assay [14] the target is T6, Serine/threonine-protein kinase Nek2 (Homo sapiens) (UniProt P51955).
T6 sequence (whole entry): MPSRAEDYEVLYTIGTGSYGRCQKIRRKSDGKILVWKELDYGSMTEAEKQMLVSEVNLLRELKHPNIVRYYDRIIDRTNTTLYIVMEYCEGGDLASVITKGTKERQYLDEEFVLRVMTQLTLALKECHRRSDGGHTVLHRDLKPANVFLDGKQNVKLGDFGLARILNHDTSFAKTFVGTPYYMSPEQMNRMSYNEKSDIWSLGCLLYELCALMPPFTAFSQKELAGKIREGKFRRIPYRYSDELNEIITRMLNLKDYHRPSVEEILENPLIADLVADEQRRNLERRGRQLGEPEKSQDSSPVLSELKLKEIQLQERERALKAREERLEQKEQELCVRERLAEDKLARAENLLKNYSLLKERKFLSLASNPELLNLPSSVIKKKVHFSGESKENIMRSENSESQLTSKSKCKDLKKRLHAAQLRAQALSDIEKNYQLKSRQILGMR
Conditions: at 0.1 µM.

Assay [15] concerns the target T6, Serine/threonine-protein kinase Nek2 (Homo sapiens). Particulars: at 1 µM.
Assay [16] has as its target Serine/threonine-protein kinase Nek6 (Homo sapiens) (UniProt Q9HC98). Particulars: at 0.1 µM.
Assay [17] shares this target. Particulars: at 1 µM.
Assay [18] concerns the target Serine/threonine-protein kinase Nek7 (Homo sapiens) (UniProt Q8TDX7). Particulars: at 0.1 µM.
For assay [19] the target is unchanged. Conditions: at 1 µM.
Assay [20] addresses T7, Serine/threonine-protein kinase Nek9 (Homo sapiens) (UniProt Q8TD19).
T7 sequence (whole entry): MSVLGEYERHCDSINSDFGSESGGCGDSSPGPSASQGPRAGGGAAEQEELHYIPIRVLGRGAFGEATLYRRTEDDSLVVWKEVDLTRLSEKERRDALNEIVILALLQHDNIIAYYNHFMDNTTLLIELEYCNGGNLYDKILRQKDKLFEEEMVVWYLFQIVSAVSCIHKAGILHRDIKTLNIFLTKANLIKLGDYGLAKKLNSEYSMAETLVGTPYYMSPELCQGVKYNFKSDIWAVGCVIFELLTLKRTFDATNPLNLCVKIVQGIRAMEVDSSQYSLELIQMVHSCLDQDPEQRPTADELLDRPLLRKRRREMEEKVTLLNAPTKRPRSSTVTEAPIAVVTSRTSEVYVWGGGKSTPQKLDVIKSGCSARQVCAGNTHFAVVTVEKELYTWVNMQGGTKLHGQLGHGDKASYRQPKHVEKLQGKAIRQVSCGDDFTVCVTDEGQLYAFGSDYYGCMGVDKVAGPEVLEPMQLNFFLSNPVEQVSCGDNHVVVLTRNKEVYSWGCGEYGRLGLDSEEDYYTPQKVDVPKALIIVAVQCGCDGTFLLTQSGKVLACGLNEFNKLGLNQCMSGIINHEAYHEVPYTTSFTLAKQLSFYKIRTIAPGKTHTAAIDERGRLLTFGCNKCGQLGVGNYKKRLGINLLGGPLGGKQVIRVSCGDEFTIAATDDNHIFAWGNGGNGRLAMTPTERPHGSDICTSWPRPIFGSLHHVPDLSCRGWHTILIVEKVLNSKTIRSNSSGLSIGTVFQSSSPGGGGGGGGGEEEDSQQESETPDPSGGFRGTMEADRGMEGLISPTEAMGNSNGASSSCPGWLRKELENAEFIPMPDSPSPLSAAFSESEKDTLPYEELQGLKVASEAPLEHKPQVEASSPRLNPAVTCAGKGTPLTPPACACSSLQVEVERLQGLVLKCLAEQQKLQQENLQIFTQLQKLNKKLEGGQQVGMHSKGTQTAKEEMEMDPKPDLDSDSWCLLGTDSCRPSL
Conditions: at 0.1 µM.

Sequence of Serine/threonine-protein kinase Nek7 (Homo sapiens) (Q8TDX7 whole entry, looked up): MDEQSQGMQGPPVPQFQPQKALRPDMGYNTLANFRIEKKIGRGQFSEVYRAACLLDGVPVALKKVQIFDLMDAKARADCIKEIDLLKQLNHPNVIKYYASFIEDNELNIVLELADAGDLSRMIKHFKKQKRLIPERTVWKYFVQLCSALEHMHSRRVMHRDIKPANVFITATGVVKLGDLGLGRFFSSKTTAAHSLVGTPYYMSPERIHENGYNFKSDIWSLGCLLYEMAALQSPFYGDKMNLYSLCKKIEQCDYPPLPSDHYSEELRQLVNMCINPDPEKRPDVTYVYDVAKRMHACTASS
Sequence of Serine/threonine-protein kinase Nek6 (Homo sapiens) (Q9HC98 whole entry): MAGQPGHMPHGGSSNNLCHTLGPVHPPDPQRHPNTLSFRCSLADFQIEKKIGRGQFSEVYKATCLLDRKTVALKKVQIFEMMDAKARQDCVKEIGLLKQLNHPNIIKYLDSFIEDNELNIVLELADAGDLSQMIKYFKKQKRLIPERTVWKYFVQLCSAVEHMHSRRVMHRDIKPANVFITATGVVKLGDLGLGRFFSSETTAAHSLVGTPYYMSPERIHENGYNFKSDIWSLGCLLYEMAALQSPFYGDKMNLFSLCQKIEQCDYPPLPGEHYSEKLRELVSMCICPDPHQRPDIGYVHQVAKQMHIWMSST
Sequence of Sphingosine kinase 1 (Homo sapiens) (Q9NYA1 whole entry): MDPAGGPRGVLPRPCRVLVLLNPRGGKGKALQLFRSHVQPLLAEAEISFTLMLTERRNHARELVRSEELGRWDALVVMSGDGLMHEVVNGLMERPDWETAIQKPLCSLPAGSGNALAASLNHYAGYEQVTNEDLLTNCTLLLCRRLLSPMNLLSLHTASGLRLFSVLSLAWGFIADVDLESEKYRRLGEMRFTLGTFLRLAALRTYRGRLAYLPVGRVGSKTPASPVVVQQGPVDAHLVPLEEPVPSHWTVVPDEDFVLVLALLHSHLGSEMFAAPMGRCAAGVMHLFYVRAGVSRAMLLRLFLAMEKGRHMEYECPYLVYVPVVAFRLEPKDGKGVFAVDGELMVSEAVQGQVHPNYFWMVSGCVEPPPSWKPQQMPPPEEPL

The term inhibition denotes the drop in the measured response relative to a control, in per cent. With `CS(=O)(=O)CCNCc1coc(-c2ccc3ncnc(Nc4ccc(OCc5ccccc5)cc4)c3c2)c1`, the inhibition in assay [1] is -1.49%; in assay [2], 0%; in assay [3] it was -0.98%; in assay [4] it was 1.05%; in [5] it was 6.53%; in assay [6], 4.1%. For the same compound, the inhibition in [7] was determined as 2.85%; in assay [8] it was 3.35%; in assay [9] it was 5.11%; in assay [10], 4.2%; in assay [11], 4.57%; in assay [12] it was 2.15%. The inhibition worked out at 3.07% in assay [13]; 4.2% in assay [14]; 2.21% in assay [15]; 1.54% in [16]; 2.23% in assay [17]; 2.37% in assay [18]. The inhibition in assay [19] worked out at 3.98%; in assay [20] it was 8.97%.
